High-throughput results deposited in PubChem BioAssay by National Center for Advancing Translational Sciences (NCATS).
This is one part of a sample in which hits are shown more often than they occur.
Pf Dd2 inh: inhibitors of Plasmodium falciparum Dd2 growth. P. falciparum Dd2 growth, SYBR Green, 72 h. Potency, µM (series often up to 28.9 µM), most hits filed as inhibitors. 120,000 compounds, 4.3% hits. AID 1347417; active = well fitted inhibition curve with a large enough effect; also: nearly all actives have a fitted effect of over 65% in size
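Infected erythrocytes (Dd2, 0.3% parasitemia, 2.5% hematocrit final) are added to compound in RPMI-1640/Albumax II medium, grown 72 h at 37C in low oxygen, then lysed with saponin/Triton-X containing SYBR Green and read by fluorescence.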
Of the large screens only hits and unclear results are named; the others gave an inactive call.

COc1ccc(-n2c(=O)c3c4c(sc3n(Cc3ccccc3Cl)c2=O)CCC4)c(OC)c1	none
Cc1nc2c3ccccc3nc(NNC(=O)CCC(=O)N3CCN(c4cc(Cl)ccc4C)CC3)n2n1	none
COc1cccc(-c2cc(-c3c(C)noc3C)c3cncn3c2)c1OC	none
O=C(Nc1ccccc1)N1CC(Oc2cccc(-c3nc(-c4ccccc4)no3)c2)C1	none
O=C(Nc1ccc(F)cc1)[C@H](CSCc1ccccc1)N1Cc2ccccc2C1=O	none
COc1ccc(-c2cc(N3CCC(NC(=O)c4ccc(OC)cc4C)C3)n[nH]2)cc1 (stereo not drawn)	none
Cc1nc(C)c(C(=O)N2CC[C@H]3C(=O)NCCCCCCN(Cc4ccncc4)[C@@H]3C2)s1	none
Cc1ccc(-n2ncc(C(=O)NC3CCCC3)c2C2CCN(C(=O)OC(C)(C)C)CC2)c(C)c1	Pf Dd2 inh 10µM
O=S(=O)(c1ccc2nc(Nc3cccc(F)c3)ccc2c1)N1CCCC1	none
c1ccc(COc2ccc(CN3CCN(C4CCNC4)CC3)cc2)cc1 (stereo not drawn)	Pf Dd2 inh 8.9µM
CCS(=O)(=O)N1CCCCCCNC(=O)[C@@H]2C[C@@H](C(=O)N3CCN(c4ccccn4)CC3)C[C@@H]21	none
Cc1c(C(=O)OC2CCCCC2)[nH]c2c1C(=O)CC(c1ccccc1)C2 (stereo not drawn)	none
CC(C)c1ccc(CN2CCCC3(CCN(C(=O)c4ccnn4C)C3)C2)cc1 (stereo not drawn)	none
Cc1c(-c2ccccc2)c(=O)oc2c(CN3CCOCC3)c(O)ccc12	Pf Dd2 inh 8.9µM
Cc1ccc2c(c1)c1c(c(=O)n(-c3ccccc3C)c(=O)n1CC(=O)c1ccc(Cl)cc1)n2C	none
Cc1c(CC(=O)NC2CCOCC2)c2c(n1CCc1ccccc1)CCCC2=O	Pf Dd2 inh 10µM
CCCc1noc(-c2ccn3c(CNC(=O)c4ccc(F)cc4Cl)nnc3c2)n1	Pf Dd2 inh 3.5µM
O=C(NC1CCCc2c1[nH]c1c(Cl)cccc21)c1n[nH]c2c1CCC2 (stereo not drawn)	none
Cc1cc(Cl)ccc1OCC(=O)N1CCc2nn(C)c(=O)n2CC1	none
COc1ccc(C(=O)N2CCCC(n3cc(-c4nc(C5CC5)no4)nn3)C2)cc1OC (stereo not drawn)	none
COc1ccc(CN(C)C2CCCN(CCc3ccccc3)C2)c(OC)c1OC (stereo not drawn)	none
COCC(=O)Nc1ccc(-c2noc([C@@H]3CCCN3Cc3cccnc3)n2)cn1	Pf Dd2 inh 8.9µM
COc1cccc(-c2cc3c(ccn3C)c(C(=O)NCc3c(C)cc(C)[nH]c3=O)n2)c1	Pf Dd2 inh 10µM
CCOc1cc(CNC(=O)C2CCN(c3nc4ccccc4[nH]3)CC2)cc(OCC)c1OCC	none
O=C(CCC1CCN(C(=O)c2ccccc2)CC1)Nc1ccccc1F	none
CCOC(=O)c1nc(Nc2ccc(C(C)=O)cc2)c2ccccc2n1	none
COc1ccc(C(=O)N[C@@H]2CN(Cc3cccnc3)C[C@H]2CN(C)C)c(OC)c1	none
O=C(NCC(c1cccnc1)N1CCN(Cc2ccccc2)CC1)C(=O)Nc1cccc(Cl)c1 (stereo not drawn)	Pf Dd2 inh 3.98µM
COc1ccccc1NC(=O)c1c(NCc2sccc2C)sc2c1CCCCC2	Pf Dd2 inh 11µM
Cc1ccc(CN2Cc3[nH]cnc3C[C@H]2C(=O)NCc2ccc(C(F)(F)F)cc2)cc1	none
Cc1cnc(-c2ccncc2)n1C1CCCN(C(=O)C2(c3ccccc3)CC2)C1 (stereo not drawn)	none
CCC(C)(C)NC(=O)Cn1c(C)ccc(NS(=O)(=O)CC)c1=O	none
CN1CCN(C(=O)c2ccc(CC3CCN(S(C)(=O)=O)CC3)cc2)CC1	none
COCc1cc(=O)[nH]c(N2CCCC2)n1	none
Cc1ccc(-c2noc([C@@H]3Cc4nc[nH]c4CN3C(=O)CCC(=O)O)n2)cc1	none
C[C@@H](NC(=O)c1cccs1)c1onc(-c2cccnc2)c1C(=O)O	none
COc1cc(C(=O)Nc2ccccc2-c2nc(-c3ccc(C)cc3)no2)cc(OC)c1OC	none
CCOc1cc(CNC(=O)c2ccc3nc(CCc4ccccc4)oc3c2)ccc1OC	none
CCS(=O)(=O)N1CC(C(=O)NCCc2ccncc2)C2(CCOCC2)C1 (stereo not drawn)	none
COc1ccc(CNC(=O)C[C@@H]2c3nc(NC(=O)c4cccs4)sc3C[C@@H]3[C@](C)(CO)[C@H](O)CC[C@]32C)cc1	Pf Dd2 inh 4µM
COCCNC(=O)c1noc(-c2ccc[nH]c2=O)n1	none
CC1CCCCN1Cc1nnc2cc(-c3nc(-c4ccccc4)no3)ccn12 (stereo not drawn)	none
O=C(NCc1cccc(C(F)(F)F)c1)c1ccc2nccn2c1	none
Cc1nc2cccnc2n1CC1CCCN(S(=O)(=O)c2cccc(F)c2)C1 (stereo not drawn)	none
COc1cccc(NC(=O)Cn2cc(C(=O)c3ccccc3)c3ccccc32)c1	none
CCc1nc(-c2c3n(c(=O)n(CC(=O)Nc4ccc(Cl)cc4)c2=O)CCCCC3)no1	none
COc1cccc(N2C(=O)NC(=NC3CCCCC3)C23CCCN(Cc2ccsc2)C3)c1 (stereo not drawn)	Pf Dd2 inh 11µM
O=C1c2c(nc(COc3ccccc3)n2Cc2ccccc2)NCCN1CCOc1ccccc1	none
O=C(O)C[C@@H]1CCN(C(=O)Nc2ccccc2)C[C@@H]1CCN1CCN(c2ccccn2)CC1	none
O=C(c1cccc(F)c1)N1CCCC2(C1)NC(=O)N(Cc1ccc(Cl)cc1)C2=O (stereo not drawn)	none
COc1ccc(-c2cc3c(cn2)CN(Cc2ccccc2)CCN3)cc1OC	Pf Dd2 inh 11.2µM
CCOc1ccc(C(=O)Nc2cc(-c3nc4cc(OC)ccc4o3)ccc2C)cc1[N+](=O)[O-]	none
Cc1ccc(-n2ncc(C(=O)NCCCN3CCN(C)CC3)c2C2CCN(C(=O)OC(C)(C)C)CC2)cc1	none
COc1ccc(C2Cn3nnc(C(=O)N4CCC(C(=O)NC5CCCCCCC5)CC4)c3CO2)cc1 (stereo not drawn)	none
COc1ccc(CNC(=O)N2CCC(C3CCN(S(C)(=O)=O)CC3)C2)cc1 (stereo not drawn)	none
Cc1[nH]c2ccccc2c1C(c1ccccc1)c1ccc(Cl)s1 (stereo not drawn)	Pf Dd2 inh 8.9µM
COc1ccc(CCNC(=O)Cn2c(=O)nc(-c3ccccc3)c3ccccc32)cc1OC	none
CCOc1ccc(C2c3[nH]c4ccccc4c3CCN2C(=O)CCC2CCCC2)cc1 (stereo not drawn)	none
COc1cccc(CC(=O)N2CCC3(CC2)CC(Cc2nc(-c4cccnc4)no2)CCO3)c1 (stereo not drawn)	Pf Dd2 inh 8.9µM
Cc1nc(CCNC(=O)C2(c3ccccc3)CC2)no1	none
CCC1CCCCN1CCNC(=O)CCc1cc2ccccc2[nH]c1=O (stereo not drawn)	none
O=C(c1ccco1)c1cn(CCOc2ccc(F)cc2)c2ccccc12	Pf Dd2 inh 1.3µM
Cc1ccc(C)c(S(=O)(=O)c2nnn3c2nc(Nc2ccc(C)c(C)c2)c2sccc23)c1	none
CC(C)NC(=O)C1CC(=O)N(c2n[nH]c3ccccc23)C1 (stereo not drawn)	none
Cc1ccc(C(=O)N2[C@@H]3CC[C@H]2CC(NC(=O)c2ccc(F)cc2)C3)cn1 (stereo partly drawn)	none
COc1ccc2[nH]cc(CCNC(=O)C3CCCN(C(C)=O)C3)c2c1 (stereo not drawn)	none
CC1Oc2ccc(NC(=O)NCc3ccccc3)cc2CN(C2CCCc3ccccc32)C1=O (stereo not drawn)	none
Cc1ccc(NC(=O)Cn2c(N3CCc4ccccc4C3)nc(C)cc2=O)c(Cl)c1	none
Cc1ccccc1CC(=O)NCc1nnc2ccc(-c3ccccc3)nn12	none
Cc1cccc(C2N3CC4(C(C)C)CN2CC(C(C)C)(C3)C4=O)c1 (stereo not drawn)	none
CCOC(=O)c1c(C)sc(-c2c(-c3ccc(OC)c(F)c3)[nH]c3c2c(=O)[nH]c(=O)n3C)c1O	none
CCc1ccc(NC(=O)c2cc3c(=O)n(Cc4cccs4)ccc3nc2C)cc1	Pf Dd2 inh 12.6µM
Cc1cc(C)c(C#N)c(N2CCC3(CCC(=O)N(CC(C)O)C3)CC2)n1 (stereo not drawn)	none
Cc1ccc(OCC(=O)Nc2ccc(-c3nc4ccc(C)cc4o3)cc2)cc1	none
COc1cc2c(cc1OC)C(CNC(=O)c1cccs1)N(C(=O)Nc1ccc(C)cc1)CC2 (stereo not drawn)	none
